Compound activity deposited in PubChem BioAssay by The Scripps Research Institute Molecular Screening Center.
PAFAH1B2 FP inh: PAFAH1B2 (human) inhibition | P68402 | recombinant PAFAH1B2, FP-rhodamine activity probe, fluorescence polarization | inhibition, % at 3.39 µM | 340,000 compounds, 1.2% hits;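 active means inhibition above the mean of all tested compounds plus 3 SD, cut at about 24% in these data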;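 further: 0% = enzyme with DMSO and 100% = wells lacking PAFAH1B2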
Target sequence (P68402 whole entry, looked up): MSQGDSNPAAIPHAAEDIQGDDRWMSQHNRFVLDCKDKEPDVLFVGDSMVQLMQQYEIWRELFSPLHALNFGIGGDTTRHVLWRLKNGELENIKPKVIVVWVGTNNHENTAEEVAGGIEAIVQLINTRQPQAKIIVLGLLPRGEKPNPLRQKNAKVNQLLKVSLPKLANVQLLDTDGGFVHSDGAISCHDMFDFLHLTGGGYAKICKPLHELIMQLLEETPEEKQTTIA
pPAFAH FP inh: inhibitors of human plasma PAF acetylhydrolase (pPAFAH); Q13093; recombinant pPAFAH, FP-rhodamine probe fluorescence polarization; inhibition, % at 3.39 µM; 330,000 compounds, 1.5% hits;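 active means inhibition above the mean inhibition across the screen plus 3 SD, cut at about 25% in these data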;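 further: inhibitors block binding of the rhodamine activity-based probe so polarization drops; 0% = enzyme with DMSO and 100% = wells lacking pPAFAH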
Fam108B counter: counter-screen for RBBP9 inhibitors: inhibitors of mouse Fam108B; recombinant Fam108B, FP-Rh probe fluorescence polarization; inhibition, % at 9.51 µM; 300,000 compounds, 0.33% hits; AID 1947;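 active means inhibition above the screen mean inhibition plus 3 SD, computed separately per campaign, cut at about 18% in these data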;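 further: inhibitors lower polarization as less probe binds the enzyme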
PAFAH2 inh: inhibitors of human PAFAH2; AID 492956; 340,000 compounds, 0.99% hits; inhibition, % at 3.39 µM; Q99487; recombinant PAFAH2, FP-rhodamine activity probe, fluorescence polarization;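 active means inhibition above the mean over all tested compounds plus 3 SD, cut at about 30% in these data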;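 further: inhibitors block probe labeling of enzyme so polarization drops; 0% = enzyme with DMSO and 100% = wells lacking PAFAH2 protein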
PME-1 inh: blocks human protein phosphatase methylesterase 1. 320,000 compounds, 0.53% hits. recombinant PME-1, FP-Rh probe fluorescence polarization. AID 2130. Q9Y570. inhibition, % at 5.9 µM;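 active means inhibition above the campaign mean of all compounds plus 3 SD, cut at about 26% in these data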;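 further: competitive labeling of PME-1 active site by serine hydrolase directed probe; 0% = PME-1 with DMSO and 100% = wells lacking PME-1 enzyme; inhibitors block probe labeling so polarization falls and inhibition rises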
PAFAH1B3 FP inh: inhibitors of human PAFAH1B3 | recombinant PAFAH1B3, FP-rhodamine probe, fluorescence polarization | inhibition, % at 3.39 µM | 340,000 compounds, 0.28% hits;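 active means inhibition above the screen-wide average of all tested compounds plus 3 SD, cut at about 25% in these data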;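 further: 0% = enzyme with DMSO only and 100% = wells lacking PAFAH1B3 protein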
Target sequence (Q15102 whole entry, looked up): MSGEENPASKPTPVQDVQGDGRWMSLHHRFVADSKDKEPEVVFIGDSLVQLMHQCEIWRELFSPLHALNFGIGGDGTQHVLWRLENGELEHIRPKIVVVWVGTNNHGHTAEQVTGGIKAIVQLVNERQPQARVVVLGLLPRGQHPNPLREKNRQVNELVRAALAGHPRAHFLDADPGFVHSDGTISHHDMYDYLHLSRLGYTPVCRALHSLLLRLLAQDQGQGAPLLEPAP
pPAFAH FP conf: confirmation of human plasma PAF acetylhydrolase (pPAFAH) inhibitors. recombinant pPAFAH, FP-Rh probe fluorescence polarization. inhibition, % at 3.39 µM. shares compounds with pPAFAH FP inh. AID 463230. 2,300 compounds, 72% hits;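 active means mean inhibition of the triplicate above the hit cutoff set for the earlier primary screen, cut at about 25% in these data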;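 further: 0% = enzyme with DMSO and 100% = wells lacking pPAFAH enzyme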
* marks the source's active call; other numbers are inactive results. An excerpt weighted towards active compounds, which were near 2.9% of everything screened.

Screening COc1ccc(NS(=O)(=O)c2ccc(O)c(NC(=O)c3cc4c(C)nn(-c5ccc(F)cc5)c4s3)c2)cc1 returned PAFAH1B2 FP inh -15, pPAFAH FP inh 36*, Fam108B counter -23, PAFAH2 inh -18, PME-1 inh -50, PAFAH1B3 FP inh -37 and pPAFAH FP conf 29*.
Screening CCCCOC(=O)c1ccc(NC(=O)c2cnc3n(c2=O)CCS3)cc1 returned PAFAH1B2 FP inh 1, pPAFAH FP inh 1, Fam108B counter -3, PAFAH2 inh 9, PME-1 inh -7 and PAFAH1B3 FP inh 3.
`COc1cc(/C(C)=N/N2CCOCC2)cc(OC)c1OC` gave PAFAH1B2 FP inh -1, pPAFAH FP inh 7, Fam108B counter -2, PAFAH2 inh 7, PME-1 inh 1 and PAFAH1B3 FP inh 4.
Screening CC1(C)CC(=O)C=C(CN2C(=O)c3ccccc3C2=O)C1=O returned PAFAH1B2 FP inh 2, pPAFAH FP inh 7, PAFAH2 inh -6, PME-1 inh 1 and PAFAH1B3 FP inh 12.
`CN(C(=O)COC(=O)c1ccc(Cl)c(S(=O)(=O)N2CCCCCC2)c1)C1CCS(=O)(=O)C1` (stereo not given) gave PAFAH1B2 FP inh 3, pPAFAH FP inh 1, PAFAH2 inh 4 and PAFAH1B3 FP inh 2.
For CCCC(=Nc1ccc(N)cc1)C1=C(O)C(C(=O)OC)C(C)(C)CC1=O (stereo not given) the results were PAFAH1B2 FP inh 4, pPAFAH FP inh 40*, Fam108B counter 16, PAFAH2 inh 16, PME-1 inh 34*, PAFAH1B3 FP inh 13 and pPAFAH FP conf 5.
Screening CCOc1cc(CNc2ccc(O)cc2)ccc1OCc1ccc(Cl)cc1Cl returned PAFAH1B2 FP inh 11, pPAFAH FP inh 36*, Fam108B counter 16, PAFAH2 inh 11, PME-1 inh 29*, PAFAH1B3 FP inh 16 and pPAFAH FP conf 22.
Screening Cc1cc(C(=O)N/N=C2\CC(=O)c3ccccc32)c(C)n1-c1ccc(F)cc1 returned PAFAH1B2 FP inh 2, pPAFAH FP inh 42*, Fam108B counter 6, PAFAH2 inh 1, PME-1 inh 10, PAFAH1B3 FP inh 14 and pPAFAH FP conf 32*.
COc1cccc(OCC(=O)Nc2cc(NC(=O)COc3cccc(OC)c3)cc(C(=O)O)c2)c1 was read as PAFAH1B2 FP inh -2, pPAFAH FP inh -2, Fam108B counter -5, PAFAH2 inh -5, PME-1 inh -4 and PAFAH1B3 FP inh 13.
COc1cc(C(=S)N2CCN(c3ccccc3Cl)CC2)cc(O)c1O was read as PAFAH1B2 FP inh -4, pPAFAH FP inh 42*, Fam108B counter -1, PAFAH2 inh 8, PME-1 inh -1, PAFAH1B3 FP inh 1 and pPAFAH FP conf 64*.
Cc1ccc(/C=C(\C#N)C(=O)NCC2CCCO2)o1 (stereo not given) was read as PAFAH1B2 FP inh -4, pPAFAH FP inh -6, Fam108B counter -1, PAFAH2 inh -4, PME-1 inh 2 and PAFAH1B3 FP inh 13.
CCCC(=O)OCC(=O)Nc1ccc(OC(F)F)cc1 was read as PAFAH1B2 FP inh -1, pPAFAH FP inh 4, Fam108B counter 0, PAFAH2 inh 7, PME-1 inh 0 and PAFAH1B3 FP inh 1.
`COc1cc2cc(Oc3ccc4ccc(=O)oc4c3)c(=O)oc2cc1O[C@@H]1O[C@H](CO)[C@@H](O)[C@H](O)[C@H]1O` gave PAFAH1B2 FP inh 8, pPAFAH FP inh 50*, PAFAH2 inh 15, PAFAH1B3 FP inh 20 and pPAFAH FP conf 18.
Screening Cc1nc(-c2ccc(O)c(O)c2)cs1 returned PAFAH1B2 FP inh 7, pPAFAH FP inh 35*, Fam108B counter 14, PAFAH2 inh -4, PME-1 inh -10, PAFAH1B3 FP inh 10 and pPAFAH FP conf 6.
`O=C(O)c1cccc(N2C(=O)c3cc([N+](=O)[O-])cc4cc([N+](=O)[O-])cc(c34)C2=O)c1` gave PAFAH1B2 FP inh 10, pPAFAH FP inh 45*, Fam108B counter 15, PAFAH2 inh 20, PME-1 inh 8, PAFAH1B3 FP inh 34* and pPAFAH FP conf 21.
CC(C)(C)C(=O)Nc1scc(-c2ccc(-c3ccccc3)cc2)c1C(=O)O was read as PAFAH1B2 FP inh 8, pPAFAH FP inh 43*, Fam108B counter 1, PAFAH2 inh 0, PME-1 inh 1, PAFAH1B3 FP inh 1 and pPAFAH FP conf 25*.
